Unmarked numbers belong to inactive results. Activity calls are given as the source filed them.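 How the source made its calls: active means inhibition above the hit cutoff set in the earlier primary screen (cut at about 27% in these data); inactive means the rest.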
What follows are compounds tested against Protein phosphatase methylesterase 1 (Homo sapiens) (UniProt Q9Y570) (assay: PME-1 inhibitor activity retest, confirmation, biochemical, fluorescence polarization, FP-Rh probe, triplicate (AID 2171;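 further: 0% = enzyme with DMSO and 100% = wells lacking PME-1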)). Conditions: recombinant PME-1, FP-Rh probe fluorescence polarization; at 5.9 µM; hits give high values.
Protein phosphatase methylesterase 1 (Homo sapiens), sequence (Q9Y570 whole entry, looked up): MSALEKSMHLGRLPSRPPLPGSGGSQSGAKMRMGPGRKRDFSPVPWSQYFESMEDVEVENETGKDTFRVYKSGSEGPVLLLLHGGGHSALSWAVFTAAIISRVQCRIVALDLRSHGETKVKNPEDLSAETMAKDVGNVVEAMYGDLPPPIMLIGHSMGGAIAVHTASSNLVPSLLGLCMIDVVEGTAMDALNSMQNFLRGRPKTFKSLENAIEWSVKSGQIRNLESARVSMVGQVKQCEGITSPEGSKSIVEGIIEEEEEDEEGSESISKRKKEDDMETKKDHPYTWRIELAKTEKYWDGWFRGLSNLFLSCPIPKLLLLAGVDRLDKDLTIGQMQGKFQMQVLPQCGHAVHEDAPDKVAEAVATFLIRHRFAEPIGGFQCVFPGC

SMILES	inhibition
COc1ccc(NC(=O)C2CCN(C(=O)c3cccs3)CC2)cc1OC	5.2%
CN(c1ccccc1)S(=O)(=O)c1ccc(NC(=O)c2ccc(-c3ccccc3)cc2)cc1	59.7% (active)
O=c1[nH][nH]c2cc(=O)n(-c3cccc(C(F)(F)F)c3)nc12	28.5% (active)
O=c1[nH]c(C2CCN(S(=O)(=O)c3ccc(C(F)(F)F)cc3)CC2)nc2c1nnn2Cc1ccc(F)cc1	79.1% (active)
C/C(=N\Nc1ccc(C(=O)O)cc1)c1ccc2c(c1)Nc1ccccc1S2	30.5% (active)
COc1ccc(S(=O)(=O)N(C)C)cc1NC(=O)Cc1c[nH]c2ccccc12	85% (active)
COc1ccc(-c2c/c(=N\c3nc(-c4ccccc4)c(C)s3)c3ccccc3o2)cc1O	20.8%
CNc1ccc2c3c(cccc13)C(=O)N(C)C2=O	71.2% (active)
COc1ccc(NS(=O)(=O)c2ccc3oc(Nc4ccc5c(c4)OCCO5)nc3c2)cc1	12.1%
Cc1[nH]c2ccccc2c1CCNC(=O)c1ccc2c(c1[N+](=O)[O-])C(=O)c1ccccc1C2=O	30.9% (active)
CCOc1ccc(NC(=S)NNc2ccnc3cc(Cl)ccc23)cc1	28.3% (active)
O=C(c1ccc2oc(CCCc3ccccc3)nc2c1)N1CCCC(CCCO)C1 (stereo not given)	23.5%
O=C1CC(N(O)c2ccccc2)C(=O)N1c1cc(Cl)cc(Cl)c1 (stereo not given)	5.35%
N#CC1=C(N)C(C#N)(C#N)C(c2cccnc2)C2CC(c3ccccc3)CC=C12 (stereo not given)	83.5% (active)
Nc1c(C(=O)Nc2ccccc2F)sc2nc(-c3ccco3)ccc12	19.9%
Cc1ccc(NCC(O)C(O)C(O)CO)c(N=Nc2ccccc2)c1C (stereo not given)	50.7% (active)
O=[N+]([O-])c1ccc(N/N=C/c2cccc(O)c2O)cc1	23.3%
Cc1[nH]c2c(C)cccc2c1CCNC(=O)c1ccc2c(c1[N+](=O)[O-])C(=O)c1ccccc1C2=O	75.1% (active)
COc1ccccc1NC(=O)c1sc2nc(-c3ccco3)ccc2c1N	71.6% (active)
COc1ccccc1NC(=O)c1cc2ccc(O)cc2o/c1=N\O	19.6%

SMILES	inhibition
Cc1ccc(OCCn2cc(/C=N/NC(=O)c3ccncc3)c3ccccc32)cc1	33.5% (active)
N#CCC(=O)Nc1ccc(C(=O)OCc2ccccc2Oc2ccccc2)cc1	-74.3%
O=C1CN(C(=O)c2cc3ccccc3oc2=O)C(c2ccccc2)c2cc(F)ccc2N1 (stereo not given)	18.1%
CC1(C)CC(=O)C2=C(C1)N(CCN1CCOCC1)C1=C(C(=O)CC(C)(C)C1)C2c1cccc(F)c1	25.2%
CC1=CC(C)(C)N2C(=O)C(=Nc3ccc(O)cc3)c3cccc1c32	4.13%
Cc1nn(-c2ccccc2)c2ncc(C(=O)c3cc(Cl)ccc3O)cc12	-5.34%
Cc1cccc(NC(=S)N/N=C/c2c[nH]c3ccccc23)c1	33.3% (active)
O=[N+]([O-])c1ccc(C2Nc3cccc4cccc(c34)N2)cc1	35.9% (active)
CSC[C@@H]1NC(=S)N(c2ccc(C)cc2)C1=O	38% (active)
CCN(CC(=O)Nc1c(C(=O)OC)[nH]c2ccc(Cl)cc12)c1ccc2c(c1)OCO2	6.28%
CC(C)=NNc1nc2sc3c(c2c(=O)[nH]1)CC(C)(C)OC3	14.6%
Cc1ccc(-n2[nH]c(C)c(/C=N/Nc3ccc([N+](=O)[O-])cc3[N+](=O)[O-])c2=O)cc1C	33.5% (active)
COc1cc(/C=N/NC(=O)c2cc3c(ccc4ccccc43)o2)cc(OC)c1O	29% (active)
Oc1ccc(/C=C/c2ccc3cccc(O)c3n2)cc1Br	23.9%
COc1ccc2oc(C(=O)OCC(=O)N3CCN(S(=O)(=O)c4ccc(C)cc4)CC3)c(C)c2c1	17.9%
CCc1cccc2cc3c(N)c(C(=O)Nc4ccc(S(=O)(=O)N5CCCC5)cc4)sc3nc12	-1.66%
CSc1ccccc1C(=O)NCCCn1ccnc1	5.36%
Cc1ccc(-c2nc(Nc3ccccc3)n[nH]2)cc1	48.5% (active)
COc1cc(/C=N/NC(=O)c2cc3ccccc3[nH]2)ccc1O	16.1%
O=S(=O)(Nc1nc2ccccc2nc1Nc1cccc(S(=O)(=O)N2CCCCC2)c1)c1ccccc1	34.9% (active)
